Source: PubChem BioAssay
Unmarked numbers belong to inactive results. Where a call stands in place of a potency, no number is given. For some assays here: Potency and affinity values are given separately. Calls of active or inactive are those of the source. Unless noted, how the calls were made is not given here.

What was measured:
[1] = antimalarial activity against Dd2 strain (AID 2302;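 active means growth inhibition above 50% at the single 2 µM test dose, taken to imply half-maximal potency below 2 µM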); conditions: P. falciparum Dd2 in RBCs, LDH growth readout, 72 h; at 2 µM; active compounds read high
[2] = HepG2 cytotoxicity, primary screen, cytotoxicity control for P. falciparum antimalarial project, cell-based, ATP luminescence (AID 2303;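 active means inhibition above 50%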); conditions: HepG2 viability, 24-48 h, at 10 µM, active compounds read high
[3] = biological target: L-lactate dehydrogenase (Plasmodium falciparum (isolate CDC / Honduras)) (UniProt Q27743); test: PfLDH activity inhibition – cell lysate, 3D7 strain, counter-screen for P. falciparum growth inhibition project (AID 2304); conditions: P. falciparum 3D7 crude extract, LDH APAD/NBT absorbance; at 2 µM; active compounds read high
Chain of L-lactate dehydrogenase (Plasmodium falciparum (isolate CDC / Honduras)) (Q27743 whole entry, looked up): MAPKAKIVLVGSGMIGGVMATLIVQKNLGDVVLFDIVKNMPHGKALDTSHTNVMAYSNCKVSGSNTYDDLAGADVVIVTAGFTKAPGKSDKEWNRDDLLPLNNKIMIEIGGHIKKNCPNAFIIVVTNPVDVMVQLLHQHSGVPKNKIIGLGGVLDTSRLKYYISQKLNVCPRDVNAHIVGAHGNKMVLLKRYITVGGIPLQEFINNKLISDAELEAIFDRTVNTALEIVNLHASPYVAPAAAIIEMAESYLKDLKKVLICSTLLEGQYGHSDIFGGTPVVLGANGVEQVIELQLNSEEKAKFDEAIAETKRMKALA

[4] = inhibition of 3D7 malaria parasite growth – strain 3D7 (AID 2306); conditions: P. falciparum 3D7 erythrocytic growth, LDH absorbance, 72 h; at 2 µM; active compounds read high
[5] = biological target: Calcium-dependent protein kinase 1 (Plasmodium falciparum (isolate 3D7)) (UniProt P62344); test: PfCDPK1 kinase inhibitors, biochemical, TCAMS library (AID 1159585; cut-off not given, nearly all actives have IC50 up to about 0.98 µM;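 further: inhibitors leave more ATP so luminescence rises with inhibition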); conditions: recombinant PfCDPK1, Kinase-Glo ATP depletion luminescence
Chain of Calcium-dependent protein kinase 1 (Plasmodium falciparum (isolate 3D7)) (P62344 whole entry, looked up): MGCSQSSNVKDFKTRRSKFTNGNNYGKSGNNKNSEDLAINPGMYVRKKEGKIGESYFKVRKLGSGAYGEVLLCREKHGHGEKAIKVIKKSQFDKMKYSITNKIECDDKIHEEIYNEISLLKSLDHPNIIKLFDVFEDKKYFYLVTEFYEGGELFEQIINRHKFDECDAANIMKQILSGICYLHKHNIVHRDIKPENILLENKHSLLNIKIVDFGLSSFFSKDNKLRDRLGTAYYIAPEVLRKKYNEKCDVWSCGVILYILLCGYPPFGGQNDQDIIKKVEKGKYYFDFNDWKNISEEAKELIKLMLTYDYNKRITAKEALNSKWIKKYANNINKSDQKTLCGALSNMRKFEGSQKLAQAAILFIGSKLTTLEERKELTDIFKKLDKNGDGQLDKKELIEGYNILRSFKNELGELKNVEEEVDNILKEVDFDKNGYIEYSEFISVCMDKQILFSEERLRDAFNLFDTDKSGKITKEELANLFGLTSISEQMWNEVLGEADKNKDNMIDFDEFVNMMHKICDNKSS

[6] = biological target: Plasmodium falciparum protein kinase 6 (PK6, PF3D7_1337100) (UniProt Q8IDW1); test: PfPK6 kinase inhibitors, biochemical, TCAMS library (AID 1159586); conditions: recombinant PfPK6, Kinase-Glo ATP depletion luminescence
Chain of Plasmodium falciparum protein kinase 6 (PK6, PF3D7_1337100) (Q8IDW1 1-305): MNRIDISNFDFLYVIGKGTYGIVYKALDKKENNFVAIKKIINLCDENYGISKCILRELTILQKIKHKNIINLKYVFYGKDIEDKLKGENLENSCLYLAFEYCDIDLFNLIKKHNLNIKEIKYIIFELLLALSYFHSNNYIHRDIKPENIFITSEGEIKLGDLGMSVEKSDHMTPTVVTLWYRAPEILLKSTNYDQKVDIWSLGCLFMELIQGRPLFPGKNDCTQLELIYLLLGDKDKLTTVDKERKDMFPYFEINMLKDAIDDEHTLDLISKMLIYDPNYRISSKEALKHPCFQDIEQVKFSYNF

[7] = biological target: Protein kinase 7 (PK7), Plasmodium falciparum 3D7 (PF3D7_0213400) (UniProt Q7YTF7); test: inhibition of Plasmodium PK7 catalytic activity – biochemical, TCAMS antimalarial set, Kinase-Glo luminescence (AID 1159587); conditions: recombinant PfPK7, Kinase-Glo ATP depletion luminescence
Chain of Protein kinase 7 (PK7), Plasmodium falciparum 3D7 (PF3D7_0213400) (Q7YTF7 1-343): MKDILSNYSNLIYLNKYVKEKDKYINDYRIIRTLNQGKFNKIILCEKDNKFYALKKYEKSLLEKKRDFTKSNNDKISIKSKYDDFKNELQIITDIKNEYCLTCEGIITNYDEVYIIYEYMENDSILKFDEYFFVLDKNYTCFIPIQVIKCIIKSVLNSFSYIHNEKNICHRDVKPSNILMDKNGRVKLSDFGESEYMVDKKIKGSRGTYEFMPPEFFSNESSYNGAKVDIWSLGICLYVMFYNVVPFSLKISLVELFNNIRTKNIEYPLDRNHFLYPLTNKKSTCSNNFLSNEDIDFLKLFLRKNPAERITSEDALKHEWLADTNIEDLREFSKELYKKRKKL

[8] = biological target: Calcium-dependent protein kinase 4 (Plasmodium falciparum (isolate 3D7)) (UniProt Q8IBS5); test: PfCDPK4 kinase inhibitors, biochemical, TCAMS library (AID 1159588; cut-off not given, nearly all actives have IC50 up to about 0.91 µM); conditions: recombinant PfCDPK4, Kinase-Glo ATP depletion luminescence
Chain of Calcium-dependent protein kinase 4 (Plasmodium falciparum (isolate 3D7)) (Q8IBS5 whole entry, looked up): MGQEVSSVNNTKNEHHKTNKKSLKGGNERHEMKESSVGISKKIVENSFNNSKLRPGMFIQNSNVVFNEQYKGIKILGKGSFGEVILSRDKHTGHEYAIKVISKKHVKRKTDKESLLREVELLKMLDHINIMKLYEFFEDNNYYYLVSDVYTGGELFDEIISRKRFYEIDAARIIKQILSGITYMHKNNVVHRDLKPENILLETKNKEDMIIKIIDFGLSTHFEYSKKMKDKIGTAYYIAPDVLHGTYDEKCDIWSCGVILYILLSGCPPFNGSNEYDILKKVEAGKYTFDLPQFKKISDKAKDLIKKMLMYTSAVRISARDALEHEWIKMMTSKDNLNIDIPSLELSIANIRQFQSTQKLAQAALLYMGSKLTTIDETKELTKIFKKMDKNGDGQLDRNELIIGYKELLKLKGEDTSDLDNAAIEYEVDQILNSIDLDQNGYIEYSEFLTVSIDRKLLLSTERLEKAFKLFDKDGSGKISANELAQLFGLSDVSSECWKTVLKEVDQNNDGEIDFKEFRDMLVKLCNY

Compound	growth inhibition [1]	inhibition [2]	inhibition [3] [%]	growth inhibition [4]	outcome [5]	outcome [6]	outcome [7]	outcome [8]
Nc1ccc2nc(C=Cc3ccccc3)[nH]c2c1	89% (active)	7%	1	92% (active)	inactive	inactive	inactive	inactive
CCCN(Cc1nnc(-c2ccco2)o1)C(=O)C1CCCN(C(=O)c2ccc(Cl)cc2)C1 (stereo unspecified)	96% (active)	-3%	-1	96% (active)	inactive	inactive	inactive	inactive
O=C(Nc1ccc(Br)cc1)Nc1ccc(Cn2ncc(N3CCCNCC3)c(Cl)c2=O)cc1	15%	-7%	-1	87% (active)	inactive	inactive	inactive	inactive
COc1cc(CNC(=S)NN=C(C)c2ccccn2)cc(OC)c1OC	92% (active)	45%	-4	99% (active)	inactive	inactive	inactive	inactive
CN(C)CCCNCc1ccc(-c2ccc(C(F)(F)F)cc2)cc1	35%	30%	-4	96% (active)	inactive	inactive	inactive	inactive
Cc1sc(N2CCCCC2)nc1C(=O)Nc1ccc(F)cc1C(F)(F)F	35%	-18%	2	86% (active)	inactive	inactive	inactive	inactive
CCN(CCO)Cc1ccc(-c2ccc(NS(=O)(=O)c3cccc4cccnc34)cc2)cc1	16%	25%	2	92% (active)	inactive	inactive	inactive	inactive
Cc1cccc2[nH]c(-c3ccc(-c4ccc(NC(=O)C(=O)c5cccn5C)cc4)cc3)nc12	15%	40%	8	95% (active)	inactive	inactive	inactive	inactive
O=c1cc(NCCCNCc2scc(I)c2I)[nH]c2ccccc12	73% (active)	-16%	-1	100% (active)	inactive	inactive	inactive	inactive
CN1CCN(c2ccc(-c3cccc(NC(=O)c4ccc5ccccc5c4)c3)nn2)CC1	26%	17%	-2	94% (active)	inactive	inactive	inactive	inactive
O=C(NCc1cccc(F)c1)Nc1cccc(-c2ccc(-c3nc4ccc(F)cc4[nH]3)cc2)c1	0%	46%	-3	84% (active)	inactive	inactive	inactive	inactive
CCCCCCCCCN1CC[C@@H](CCCc2ccnc3ccc(O)cc23)[C@@H](CC)C1	59% (active)	58% (active)	-3	83% (active)	inactive	inactive	inactive	inactive
CN1CCN(CC(=O)Nc2cccc(-c3ccc(-c4nc5ccc(F)cc5[nH]4)cc3)c2)CC1	98% (active)	20%	6	101% (active)	inactive	inactive	inactive	inactive
O=C(Cc1ccc(Cl)cc1)NC1CCN(c2ccnc3cc(Cl)ccc23)C1 (stereo unspecified)	99% (active)	13%	-3	82% (active)	inactive	inactive	inactive	inactive
COc1ccc(OC)c(-c2cccc(-c3cccc(NC(=O)c4ccc([N+](=O)[O-])o4)c3)n2)c1	97% (active)	75% (active)	-7	98% (active)	inactive	inactive	inactive	inactive
OC(CNCCc1ccccc1)Cn1c2ccc(Cl)cc2c2cc(Cl)ccc21 (stereo unspecified)	96% (active)	53% (active)	8	98% (active)	inactive	inactive	inactive	inactive
OC(CNc1ccnc(Nc2cccc(CCN3CCOCC3)c2)n1)c1ccccc1 (stereo unspecified)	14%	34%	-1	102% (active)	inactive	inactive	inactive	inactive
Cn1nc(-c2ccc(S(=O)(=O)N3CCC(CCN4CCC(c5c[nH]c6ccccc56)CC4)CC3)s2)cc1C(F)(F)F	22%	40%	4	94% (active)	inactive	inactive	inactive	inactive
Cc1cc(Nc2ccncc2)n2nc(C)c(-c3ccccc3Cl)c2n1	93% (active)	2%	4	99% (active)	inactive	inactive	inactive	inactive

Compound	growth inhibition [1]	inhibition [2]	inhibition [3] [%]	growth inhibition [4]	outcome [5]	outcome [6]	outcome [7]	outcome [8]
O=C(c1cccc(Br)c1)N1CCN(c2ccc([N+](=O)[O-])c(NC3CC3)c2)CC1	100% (active)	5%	3	99% (active)	inactive	inactive	inactive	inactive
Cc1cccc(CNc2nc(C)cc(NCCC(=O)Nc3ccccc3)n2)c1	54% (active)	15%	-3	101% (active)	inactive	inactive	inactive	inactive
COc1ccc2nccc(N3CCN(CCNCc4ccc5c(n4)NC(=O)CS5)CC3)c2n1	67% (active)	10%	1	100% (active)	inactive	inactive	inactive	inactive
NC(=O)c1cccc(C(=O)Nc2ccc(-c3cccc(-c4nc5ccc(F)cc5[nH]4)c3)cc2)c1	5%	45%	-5	94% (active)	inactive	inactive	inactive	inactive
Fc1cc(Cl)ccc1Nc1ccnc2cc(I)ccc12	10%	11%	-1	90% (active)	inactive	inactive	inactive	inactive
COc1ccc2nccc(N3CCC(NCCNCc4cc5c(cn4)OCCO5)C3)c2n1 (stereo unspecified)	3%	8%	-3	99% (active)	inactive	inactive	inactive	inactive
Cc1nc(-c2cccc(Nc3nccc(NCC(O)c4ccccc4C(F)(F)F)n3)c2)cs1 (stereo unspecified)	50% (active)	48%	5	97% (active)	inactive	inactive	inactive	inactive
COc1cc(NC(=O)/C=C/c2cc(F)cc(F)c2F)cc(OCCN2CCN(CCN3CCOCC3)CC2)c1	94% (active)	21%	0	102% (active)	inactive	inactive	inactive	inactive
c1ccc2cc(CNCCCN3CCN(CCCNCc4ccc5ccccc5c4)CC3)ccc2c1	65% (active)	60% (active)	2	100% (active)	inactive	inactive	inactive	inactive
COc1ccccc1CCNc1ncc(F)c(N[C@@H](Cc2ccccc2)C(=O)NCCc2ccccc2)n1	83% (active)	7%	-2	90% (active)	inactive	inactive	inactive	inactive
CCOc1cc(C)ccc1N(C1CCN(CCCCNC(=O)c2ccc(-c3ccc(C(F)(F)F)cc3)cc2)CC1)S(=O)(=O)c1ccccc1	85% (active)	14%	-4	88% (active)	inactive	inactive	inactive	inactive
COCc1cc(C)nc2sc(C(=O)Nc3cc(C(C)(C)C)ccc3O)c(N)c12	57% (active)	-9%	-2	85% (active)	inactive	inactive	inactive	inactive
Cc1nnsc1C(=O)Nc1cccc(-c2csc(-c3nc4ccccc4[nH]3)c2)c1	50% (active)	51% (active)	8	94% (active)	inactive	inactive	inactive	inactive
O=C(NC(NC(=S)Nc1ccc([N+](=O)[O-])cc1)C(Cl)(Cl)Cl)c1cccc(Cl)c1 (stereo unspecified)	100% (active)	24%	0	97% (active)	inactive	inactive	inactive	inactive
CCCOc1ccc(N2C(N)=NC(N)=NC2(C)C)cc1	2%	1%	-6	97% (active)	inactive	inactive	inactive	inactive
O=C(Nc1ccccc1)c1cccc(Nc2nccc(Nc3ccc(Oc4ccccc4)cc3)n2)c1	11%	6%	-1	98% (active)	inactive	inactive	inactive	inactive
COc1cc(COc2c(C)nc(N)nc2N)cc(OC)c1OC	-5%	7%	-9	100% (active)	inactive	inactive	inactive	inactive
CC(C)(C)c1cc(NC(=O)c2ccc(Cl)c([N+](=O)[O-])c2)cc(C(C)(C)C)c1	7%	-4%	4	93% (active)	inactive	inactive	inactive	inactive
